Data: article PMC5540273 (PLoS ONE, 2017)

Legend:
Conditions in all cases: concentration: 1 μM,replicates: in singlicate; n = 1
MAP3K15 = tested on: MAP3K15
MAP3K1 = tested on: MAP3K1
MAP3K2 = tested on: MAP3K2
MAP3K3 = tested on: MAP3K3
MAP3K4 = tested on: MAP3K4
MAP4K2 = tested on: MAP4K2
MAP4K3 = tested on: MAP4K3
MAP4K4 = tested on: MAP4K4
MAP4K5 = tested on: MAP4K5
MAPKAPK2 = tested on: MAPKAPK2
MAPKAPK5 = tested on: MAPKAPK5
MARK1 = tested on: MARK1
MARK2 = tested on: MARK2
MARK3 = tested on: MARK3
MARK4 = tested on: MARK4
MAST1 = tested on: MAST1
MEK1 = tested on: T1, MEK1
T1 construct: gene MAP2K1

MEK2 = tested on: T2, MEK2
T2 construct: gene MAP2K2

MEK3 = tested on: T3, MEK3
T3 construct: gene MAP2K3

MEK4 = tested on: T4, MEK4
T4 construct: gene MAP2K4
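Also: KINOMEscan kinase panel screen.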

| SMILES | %Inh (MAP3K15) [%] | %Inh (MAP3K1) [%] | %Inh (MAP3K2) [%] | %Inh (MAP3K3) [%] | %Inh (MAP3K4) [%] | %Inh (MAP4K2) [%] | %Inh (MAP4K3) [%] | %Inh (MAP4K4) [%] | %Inh (MAP4K5) [%] | %Inh (MAPKAPK2) [%] | %Inh (MAPKAPK5) [%] | %Inh (MARK1) [%] | %Inh (MARK2) [%] | %Inh (MARK3) [%] | %Inh (MARK4) [%] | %Inh (MAST1) [%] | %Inh (MEK1) [%] | %Inh (MEK2) [%] | %Inh (MEK3) [%] | %Inh (MEK4) [%] |
| --- | --- | --- | --- | --- | --- | --- | --- | --- | --- | --- | --- | --- | --- | --- | --- | --- | --- | --- | --- | --- |
| NC(=O)Nc1sc(-c2ccc(F)cc2)cc1C(N)=O [GW789449] | 16 | 10 | 85 | 72 | 18 | 23 | 0 | 26 | 13 | 0 | 0 | 0 | 8 | 0 | 1 | 46 | 30 | 40 | 83 | 24 |
| COc1cc(Nc2nccc(N3CCC(NC(=O)c4cccc(C#N)c4)C3)n2)cc(OC)c1OC (stereo not drawn) [GSK1379751] | 0 | 2 | 19 | 0 | 0 | 0 | 0 | 0 | 0 | 0 | 0 | 100 | 0 | 0 | 100 | 0 | 0 | 0 | 0 | 19 |
| COc1cc2nccc(Nc3ccc(Oc4ccccc4)cc3)c2cc1OC.Cl [GI261656] | 0 | 21 | 0 | 0 | 0 | 0 | 0 | 0 | 0 | 0 | 0 | 0 | 0 | 0 | 0 | 3 | 96.9 | 92.5 | 0 | 11 |
| Cc1cccc(-c2nc(Nc3ccncc3)c3sccc3n2)n1 [GW869641] | 30 | 37 | 44 | 28 | 0 | 50 | 5 | 37 | 11 | 0 | 9 | 23 | 34 | 20 | 30 | 23 | 25 | 20 | 32 | 35 |
| Cl.Cl.NC[C@H](CC1CCCCC1)NC(=O)c1ccc(-c2ccnc3[nH]ccc23)s1 [GSK1581428] | 25 | 12 | 40 | 33 | 10 | 95.7 | 47 | 20 | 12 | 0 | 0 | 26 | 58 | 74 | 24 | 0 | 0 | 17 | 93.8 | 54 |
| Cn1ccc2ncnc(Oc3ccc(NC(=O)Nc4cccc(C(F)(F)F)c4)c(Cl)c3)c21 | 0 | 0 | 6 | 0 | 4 | 6 | 0 | 12 | 1 | 0 | 0 | 0 | 6 | 0 | 0 | 0 | 0 | 25 | 0 | 6 |
| CNC(=O)c1ccccc1Nc1nc(Nc2cccc(CS(C)(=O)=O)c2)ncc1C.O=CO [GSK1520489] | 9 | 10 | 94.4 | 94 | 85 | 96.3 | 91 | 0 | 4 | 0 | 0 | 71 | 87 | 72 | 92.3 | 5 | 94.5 | 91.1 | 69 | 56 |
| O=C(Nc1cccc(C(F)(F)F)c1)c1cccc(Oc2ccc3nccn3n2)c1 | 1 | 21 | 19 | 0 | 22 | 0 | 8 | 14 | 23 | 0 | 51 | 0 | 2 | 9 | 100 | 0 | 0 | 8 | 6 | 31 |
| Cc1n[nH]c2cc(Nc3ccnc(Nc4cccc(CN5CCOCC5)c4)n3)ccc12 [GW682569] | 0 | 29 | 8 | 0 | 0 | 5 | 0 | 10 | 14 | 0 | 0 | 4 | 9 | 0 | 0 | 16 | 14 | 0 | 11 | 16 |
| COc1cc2c(Nc3ccc(NC(=O)c4ccccc4)cc3)ncnc2cc1OCCCN1CCOCC1 [GSK301329] | 0 | 9 | 11 | 0 | 47 | 0 | 6 | 11 | 63 | 23 | 0 | 0 | 0 | 0 | 0 | 0 | 86 | 86 | 0 | 5 |
| COc1cc2ncn(-c3cc(OCC4CCCCC4)c(C(N)=O)s3)c2cc1OC [GSK204559] | 0 | 30 | 0 | 0 | 0 | 0 | 0 | 35 | 38 | 0 | 0 | 14 | 1 | 0 | 26 | 0 | 0 | 0 | 9 | 13 |
| Cn1ccc2ncnc(Oc3ccc(NC(=O)Nc4cncc(C(F)(F)F)c4)c(Cl)c3)c21 | 0 | 0 | 0 | 0 | 3 | 0 | 0 | 0 | 0 | 0 | 0 | 0 | 23 | 0 | 11 | 6 | 0 | 0 | 0 | 1 |
| CC(=O)c1c(-c2ccncc2)[nH]c(-c2ccncc2)c1C [GW493036] | 0 | 5 | 0 | 0 | 9 | 0 | 0 | 16 | 0 | 23 | 0 | 0 | 0 | 10 | 0 | 36 | 0 | 0 | 0 | 40 |
| Cn1cc(-c2cccc3c(N)c(C(N)=O)nnc23)cn1 | 7 | 29 | 14 | 30 | 95 | 0 | 8 | 22 | 14 | 0 | 0 | 0 | 27 | 0 | 18 | 17 | 5 | 21 | 60 | 19 |
| CS(=O)(=O)Nc1ccc(-c2ccnc3[nH]ccc23)cc1 [GSK993273] | 37 | 18 | 58 | 32 | 0 | 30 | 44 | 2 | 0 | 0 | 0 | 0 | 0 | 0 | 6 | 0 | 60 | 71 | 43 | 67 |
| C[C@@H](Oc1cc(-n2cnc3cc(-c4cnn(C)c4)ccc32)sc1C(N)=O)c1ccccc1Cl [GSK580432] | 12 | 90.6 | 20 | 20 | 37 | 60 | 93.8 | 32 | 98.9 | 0 | 0 | 63 | 61 | 82 | 59 | 0 | 0 | 0 | 0 | 18 |
| OCCn1cc(-c2cnc3nnn(Cc4ccc5ncccc5c4)c3n2)cn1 | 0 | 0 | 0 | 0 | 0 | 0 | 0 | 0 | 0 | 0 | 0 | 0 | 0 | 0 | 0 | 0 | 0 | 0 | 0 | 0 |
| c1ccc(Oc2ccc(Nc3ccnc4ccc(-c5ccccn5)cc34)cc2)cc1 [GW407034] | 0 | 14 | 14 | 0 | 17 | 0 | 11 | 21 | 13 | 24 | 0 | 0 | 0 | 0 | 0 | 2 | 85 | 66 | 0 | 16 |
| Cc1ccn2nc(-c3ccc(F)cc3)c(-c3ccncc3)c2c1.Cl [GW457859] | 0 | 0 | 0 | 0 | 0 | 2 | 0 | 14 | 0 | 15 | 0 | 0 | 0 | 0 | 0 | 64 | 0 | 48 | 0 | 0 |
| CSc1nccc(-c2c(-c3ccc(F)cc3)ncn2CCCN2CCOCC2)n1.Cl [SB-217146] | 0 | 0 | 23 | 1 | 0 | 0 | 0 | 0 | 0 | 0 | 0 | 15 | 0 | 40 | 20 | 6 | 30 | 43 | 33 | 16 |
| CS(=O)c1ccc(-c2coc3ccc(-c4n[nH]c(=O)o4)cc23)cc1 (stereo not drawn) | 37 | 0 | 0 | 11 | 5 | 2 | 1 | 0 | 0 | 0 | 11 | 15 | 23 | 0 | 22 | 6 | 17 | 18 | 25 | 43 |
